# Data taken from the supplement of paper PMC9135407.
# “And” between values parts separate entries of the source, which are not always exact repeats. Identical values can stand only once. Counter-ions that a name gives are not always drawn. The campaign covered roughly 5,800 compounds. About 620 (11%) showed activity. The list comes from a sample in which actives are over-represented; it also holds similar structures and randomly drawn compounds. Values without a mark were called inactive.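 How the source made its calls: active = score above a cut-off or among the top three wells of a plate; in these data no inactive exceeds 0.85.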
# System: primary human hepatic stellate cells (donor 1)
# Experiment: scaled lipid accumulation score (0 = DMSO-like, 1 = nortriptyline-like); higher = stronger HSC inactivation (lipid re-accumulation), active = hit call of the paper
# Conditions: 48 h
# [1] = library stock concentration: 1 mM
# [2] = library stock concentration: 10 mM
# [3] = library stock concentration: 2 mM
# [4] = library stock concentration: 80 uM
# [5] = library stock concentration: 400 uM
# [6] = library stock concentration: 3.33 mM
# [7] = library stock concentration: 100 uM
smiles,measurement,setting,value
CCCCC/C=C\C/C=C\C/C=C\C/C=C\CCCC(=O)NC[C@@H](C)O [R-2 Methanandamide],scaled lipid accumulation score,[1],≤ 0
COC[C@@H]([C@H](O)[C@H](O)C(=O)NCC[C@H](C)c1nc(/C=C/C[C@@H]2O[C@]3(C[C@@H](O)[C@@H]2C)O[C@H]([C@H](C[C@H](O)[C@H](C)[C@H](O)[C@H](C)/C=C(C)/C(C)=C/C=C/C(C)=C\C#N)OC)[C@H](OP(=O)(O)O)C3(C)C)co1)N(C)C [Calyculin A],scaled lipid accumulation score,library stock concentration: 500 uM,0.228
C=C1[C@@H](C)[C@H]2[C@H](Cc3ccccc3)NC(=O)[C@]23OC(=O)/C=C/[C@H](O)CCC[C@@H](C)C/C=C/[C@H]3[C@@H]1O [Cytochalasin B],scaled lipid accumulation score,library stock concentration: 10.4 mM,0.806
C=C1[C@@H](C)[C@H]2[C@H](Cc3ccccc3)NC(=O)C23[C@H](OC(C)=O)/C=C/[C@](C)(O)C(=O)[C@@H](C)C/C=C/[C@H]3[C@@H]1O (stereo partly specified) [Cytochalasin D],scaled lipid accumulation score,library stock concentration: 9.9 mM,0.918 (active)
CC[C@@H](C)C(=O)O[C@H]1[C@H](O)[C@H]2[C@@H](CN3C[C@@H](C)CC[C@H]3[C@@]2(C)O)[C@@H]2C[C@]34O[C@]5(O)[C@@H](OC(=O)[C@](C)(O)[C@@H](C)O)CC[C@@]3(C)[C@@H]5[C@@H](OC(C)=O)[C@@H](OC(C)=O)[C@H]4[C@@]21O (stereo in doubt) [Protoveratrine b],scaled lipid accumulation score,[2],≤ 0
COc1ccc2c(c[n+](C)c3c4cc5c(cc4ccc23)OCO5)c1OC.Cl [Chelerythrine chloride],scaled lipid accumulation score,[3],1.1 (active)
COc1ccc2c(c[n+](C)c3c4cc5c(cc4ccc23)OCO5)c1OC [Chelerythrine chloride],scaled lipid accumulation score,[4],≤ -0.016
same,scaled lipid accumulation score,[5],≤ -0.016
same,scaled lipid accumulation score,[2],0.308 and 0.167
"COc1ccc2c(c1OC)CN1CCc3cc4c(cc3C1C2)OCO4 (stereo unspecified) [(d,l)-Tetrahydroberberine]",scaled lipid accumulation score,,≤ 0
COc1ccc2c(c[n+](C)c3c4cc5c(cc4ccc23)OCO5)c1OC [Chelerythrine Chloride],scaled lipid accumulation score,[6],0.656
CCCCC/C=C\C/C=C\C/C=C\C/C=C\CCC(C)C(=O)NCCF (stereo unspecified),scaled lipid accumulation score,[1],0.05
C/C=C1/C[N+]2(C)CCC34C(=C(C=O)[C@H]1C[C@@H]32)Nc1ccccc14 (stereo partly specified) [Fluorocurarine chloride],scaled lipid accumulation score,,≤ 0
CC(C)C1CNC(C(=O)O)C1CC(=O)O (stereo unspecified) [Dihydrokainic acid],scaled lipid accumulation score,[2],0.08
CCCCC/C=C\C[C@@H](/C=C/C=C\C/C=C\CCCC(=O)O)OO,scaled lipid accumulation score,[7],≤ -0.021
"CN1[C@@H]2CC[C@H]1C[C@@H](OC(=O)c1cc(Cl)cc(Cl)c1)C2 [3-Tropanyl-3,5-dichlorobenzoate]",scaled lipid accumulation score,[2],0.646
CN1C2CCC1CC(OC(=O)c1cc(Cl)cc(Cl)c1)C2 (stereo unspecified),scaled lipid accumulation score,[2],1.04 (active)
"Cc1cc(C)cc(C(=O)OC2C[C@H]3CC[C@@H](C2)N3C)c1 (stereo partly specified) [Tropanyl-3,5-dimethylbenzoate]",scaled lipid accumulation score,[2],0.57
C=C(C)[C@H]1O[C@H]2CC[C@@]3(C)[C@@](O)(CC[C@H]4[C@@H]5OC(C)(C)[C@H]6C[C@@H]7C(=C)Cc8c(Cl)cc9[nH]c(c5c9c8[C@@]76O)[C@@]43C)[C@@]23O[C@H]3[C@H]1O [Penitrem A],scaled lipid accumulation score,library stock concentration: 7.9 mM,≤ -0.021
O=c1[nH]c2ccccc2n1C1CCN(CCCC(c2ccc(F)cc2)c2ccc(F)cc2)CC1 [Pimozide] [listing 1 of 3 here],scaled lipid accumulation score,[2],1.15 (active)
O=c1[nH]c2ccccc2n1C1CCN(CCCC(c2ccc(F)cc2)c2ccc(F)cc2)CC1 [Pimozide] [listing 2 of 3 here],scaled lipid accumulation score,,0.242
same,scaled lipid accumulation score,[2],0.021
O=c1[nH]c2ccccc2n1C1CCN(CCCC(c2ccc(F)cc2)c2ccc(F)cc2)CC1 [Pimozide] [listing 3 of 3 here],scaled lipid accumulation score,[2],1.21 (active)
O=C(CCCN1CCC(n2c(=O)[nH]c3ccccc32)CC1)c1ccc(F)cc1 [Benperidol],scaled lipid accumulation score,,0.202
O=c1[nH]c2ccccc2n1CCCN1CCC(n2c(=O)[nH]c3cc(Cl)ccc32)CC1 [Domperidone],scaled lipid accumulation score,,0.362
same,scaled lipid accumulation score,[6],0.062
same,scaled lipid accumulation score,library stock concentration: 4.7 mM,0.135 and 0.071
O=c1[nH]c2ccccc2n1C1CCN(Cc2ccc(-c3[nH]c4cc5ncnc5cc4nc3-c3ccccc3)cc2)CC1 [Sigma A6730],scaled lipid accumulation score,[4],≤ 0
same,scaled lipid accumulation score,[5],≤ 0
same,scaled lipid accumulation score,[3],0.055
same,scaled lipid accumulation score,[2],0.683
c1cc(N2CCNCC2)c2cc[nH]c2c1 [4-(1-piperazinyl)-1H-Indole (hydrochloride)],scaled lipid accumulation score,[1],≤ 0
CNCCCCCCN(C)N(O)N=O,scaled lipid accumulation score,[1],0.005
OC1CCCCC1N1CCC(c2ccccc2)CC1 (stereo unspecified),scaled lipid accumulation score,[2],≤ 0
OC1CCCCC1N1CCC(c2ccccc2)CC1 (stereo unspecified) [Vesamicol hydrochloride],scaled lipid accumulation score,library stock concentration: 6.8 mM,≤ 0
same,scaled lipid accumulation score,[2],≤ -0.027
NC(=O)C[S@@+]([O-])C(c1ccccc1)c1ccccc1,scaled lipid accumulation score,[2],≤ 0
CCCCC[C@@H](/C=C/C=C\C/C=C\C/C=C\CCCC(=O)O)OO,scaled lipid accumulation score,[7],≤ -0.01
CCCCC/C=C\C/C=C\C/C=C\C/C=C\CCCC(=O)Nc1cccc(O)c1 [N-(3-hydroxyphenyl)-Arachidonoyl amide],scaled lipid accumulation score,[1],0.053
CCN(CC)CCOC(=O)C(O)(c1ccccc1)c1ccccc1,scaled lipid accumulation score,[2],≤ 0
CCCCC/C=C\C/C=C\C/C=C\C/C=C\CCCC(=O)NCCF [Arachidonoyl-2'-Fluoroethylamide],scaled lipid accumulation score,[1],≤ 0
CCCN1CCc2cccc3c2[C@H]1Cc1ccc(O)c(O)c1-3 [R(-)-Propylnorapomorphine hydrochloride],scaled lipid accumulation score,[2],≤ -0.038
"CCCCCCCCCC(=O)OC[C@H](COP(=O)([O-])OCC[N+](C)(C)C)OC(=O)CCCCCCCCC [1,2-Didecanoyl PC]",scaled lipid accumulation score,[1],≤ 0
c1ccc2sc(C3(N4CCCCC4)CCCCC3)cc2c1 [BTCP maleate],scaled lipid accumulation score,[2],0.248
c1ccc2sc(C3(N4CCCCC4)CCCCC3)cc2c1 [BTCP hydrochloride],scaled lipid accumulation score,[2],0.74
S=C=Nc1cccc(C2(N3CCCCC3)CCCCC2)c1 [Metaphit],scaled lipid accumulation score,[2],0.949 (active)
COC(=O)[C@@H](N)CCCNC(=N)N[N+](=O)[O-] [L-NAME hydrochloride],scaled lipid accumulation score,[2],≤ 0
COC(=O)[C@@H](N)CCCNC(=N)N[N+](=O)[O-] [NG-Nitro-L-arginine methyl ester hydrochloride],scaled lipid accumulation score,[2],0.047
COC(=O)[C@@H](N)CCCNC(=N)N[N+](=O)[O-] [L-NAME (hydrochloride)],scaled lipid accumulation score,[1],≤ 0
COC(=O)[C@@H](N)CCCNC(=N)N[N+](=O)[O-],scaled lipid accumulation score,library stock concentration: 21.4 mM,≤ -0.012
"c1cc2ccsc2c(N2CCNCC2)n1 [7-Piperazin-1-yl-thieno[2,3-c] Pyridine (hydrochloride)]",scaled lipid accumulation score,[1],≤ 0
c1cc(N2CCNCC2)c2cnccc2c1 [8-piperazin-1-yl-Isoquinoline (hydrochloride)],scaled lipid accumulation score,[1],0.005
Oc1ccc2c3c1O[C@H]1c4c(c5ccccc5n4Cc4ccccc4)C[C@@]4(O)C(C2)N(CC2CC2)CC[C@]314 [N-Benzylnaltrindole hydrochloride],scaled lipid accumulation score,[2],0.77
Oc1ccc2c3c1O[C@H]1c4oc5ccccc5c4C[C@@]4(O)[C@@H](C2)N(CC2CC2)CC[C@]314 [Naltriben mesylate],scaled lipid accumulation score,library stock concentration: 4.8 mM,0.403
CS(=O)(=O)O.Oc1ccc2c3c1O[C@H]1c4oc5ccccc5c4C[C@@]4(O)C(C2)N(CC2CC2)CC[C@]314 [Naltriben mesylate],scaled lipid accumulation score,[2],1.27 (active)
Oc1ccc2c3c1O[C@H]1[C@@H](O)CC[C@@]4(O)[C@@H](C2)N(CC2CCC2)CC[C@]314 [Nalbuphine hydrochloride],scaled lipid accumulation score,,≤ 0
same,scaled lipid accumulation score,library stock concentration: 5.1 mM,0.02
same,scaled lipid accumulation score,[2],≤ 0
NC(N)=Nc1ccc2[nH]c3c(c2c1)C[C@@]1(O)[C@H]2Cc4ccc(O)c5c4[C@@]1(CCN2CC1CC1)[C@H]3O5 [GNTI dihydrochloride],scaled lipid accumulation score,[2],≤ -0.006
NC(N)=Nc1ccc2[nH]c3c(c2c1)C[C@@]1(O)[C@H]2Cc4ccc(O)c5c4[C@@]1(CCN2CC1CC1)[C@H]3O5 [Guanidinyl-naltrindole di-trifluoroacetate],scaled lipid accumulation score,[2],≤ -0.07
Oc1ccc2c3c1O[C@H]1[C@@H](O)CC[C@@]4(O)[C@@H](C2)N(CC2CCC2)CC[C@]314 [Nalbuphine],scaled lipid accumulation score,[2],0.075
CS(=O)(=O)O.Oc1ccc2c3c1O[C@H]1c4oc5ccccc5c4C[C@@]4(O)C(C2)N(CC2CC2)CCC314 (stereo partly specified) [Naltriben methanesulfonate],scaled lipid accumulation score,[2],1.11 (active)
NNCc1ccccc1 [Benzylhydrazine hydrochloride],scaled lipid accumulation score,[2],0.294
C[C@@H]1NCCc2cc(O)c(O)cc21 [Salsolinol hydrobromide],scaled lipid accumulation score,,≤ 0
C#CC(C)(O)CC (stereo unspecified),scaled lipid accumulation score,[2],≤ 0
Cc1nnc2n1-c1ccc(Cl)cc1C(c1ccccc1)=NC2 [Alprazolam],scaled lipid accumulation score,[2],≤ 0
Cc1ncc2n1-c1ccc(Cl)cc1C(c1ccccc1F)=NC2,scaled lipid accumulation score,[2],≤ 0
CCCCC/C=C\C=C\[C@H](CCCCCCCC(=O)O)OO,scaled lipid accumulation score,[7],≤ -0.021
C=C1[C@@H](O)[C@@H]2O[C@]3(CC[C@H](/C=C/[C@@H](C)[C@@H]4CC(C)=C[C@@]5(O[C@H](C[C@@](C)(O)C(=O)O)CC[C@H]5O)O4)O3)CC[C@H]2O[C@@H]1[C@@H](O)C[C@H](C)[C@H]1O[C@@]2(CCCCO2)CC[C@H]1C [Okadaic acid],scaled lipid accumulation score,library stock concentration: 600 uM,0.393
COC1=CC(=O)O[C@@H](/C=C/c2ccccc2)C1 (racemic) [Kavain (+/-)],scaled lipid accumulation score,library stock concentration: 21.7 mM,0.117
COC1=CC(=O)O[C@@H](/C=C/c2ccccc2)C1 [Kawain],scaled lipid accumulation score,,0.119
